{"source": "paper PMC5540273", "about": "(PLoS ONE, 2017);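 further: KINOMEscan kinase panel screen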", "data": [{"system": "MAP3K15", "conditions": "concentration: 1 μM, replicates: in singlicate; n = 1", "units": {"%Inh": "%"}, "values": [{"smiles": "CNc1nccc(-c2c(-c3ccc(F)cc3)ncn2C2CCN(C)CC2)n1", "note": "[SB-222903]", "%Inh": 0}, {"smiles": "CCn1c(-c2ccncc2)nc2cnccc21", "note": "[SB-735216]", "%Inh": 47}, {"smiles": "Clc1cc(Nc2ncnc3cc[nH]c23)ccc1OCc1ccccn1", "%Inh": 46}, {"smiles": "CN1CCC(n2cnc(-c3ccc(F)cc3)c2-c2ccnc(NC3CCNCC3)n2)CC1", "note": "[SB-229482]", "%Inh": 0}, {"smiles": "Fc1ccc(-c2ncn(CCCNCc3ccccc3)c2-c2ccncc2)cc1", "%Inh": 10}, {"smiles": "Cc1ccc(NC(=O)c2cccc(C#N)c2)cc1-c1ccc(C(=O)Nc2ccncc2)cc1", "note": "[GSK1398463]", "%Inh": 0}, {"smiles": "O=C(c1ccc(-c2cc(-c3c[nH]nc3-c3ccccn3)ccn2)cc1)N1CCCC1", "note": "[GW792479]", "%Inh": 0}, {"smiles": "Cl.c1ccc(Cn2ccc3cc(Nc4ncnc5ccccc45)ccc32)cc1", "note": "[GW275568]", "%Inh": 0}, {"smiles": "CS(=O)(=O)CCNCc1ccc(-c2ccc3ncnc(Nc4ccc(OCc5ccccc5)c(Cl)c4)c3c2)o1.Cl", "note": "[GW574783]", "%Inh": 5}, {"smiles": "CCC(CC)(CC)n1cnc2c(N)ncnc21", "note": "[SKF-97620]", "%Inh": 24}, {"smiles": "CC(C)(C)OC(=O)NC1CCCN(c2cc(-c3ccc4c(N)n[nH]c4c3)nc(N)n2)C1", "note": "(stereo not drawn) [GSK2286096]", "%Inh": 0}, {"smiles": "O=C(Nc1ccccc1F)NC1CCN(c2ccnc(Nc3ccc(F)cc3)n2)C1", "note": "(stereo not drawn) [GSK1379722]", "%Inh": 0}, {"smiles": "Cl.c1ccc(Cn2ncc3cc(Nc4ncnc5ccccc45)ccc32)cc1", "note": "[GW273749]", "%Inh": 0}, {"smiles": "CC(=O)Nc1n[nH]c2ncc(-c3ccccc3)cc12", "note": "[SB-548492]", "%Inh": 11}, {"smiles": "Cc1cc(N2CCC(NS(=O)(=O)c3ccc(F)cc3)CC2)nc(Nc2cccc(C#N)c2)n1.O=C(O)C(F)(F)F", "note": "[GSK1653537]", "%Inh": 3}, {"smiles": "N#Cc1ccc(Oc2ccc(Nc3ncnc4cc[nH]c34)cc2Cl)cc1", "%Inh": 43}, {"smiles": "CCc1nc(-c2cccc(N(C)S(=O)(=O)c3ccccc3)c2)c(-c2ccnc(Nc3ccc(N4CCN(C(C)=O)CC4)nc3)n2)s1", "note": "[GSK1645895]", "%Inh": 0}, {"smiles": "CNc1nccc(-c2c(-c3ccc(F)cc3)ncn2CCCN2CCOCC2)n1", "note": "[SB-222516]", "%Inh": 0}, {"smiles": "Cc1ccc(C)c(NC(=O)NCCNc2ccnc(Nc3ccc(F)cc3)n2)c1", "note": "[GSK1379878]", "%Inh": 0}, {"smiles": "Cc1cccc(-c2nc(Nc3ccc4[nH]nnc4c3)c3ccccc3n2)n1", "note": "[GW867587]", "%Inh": 0}, {"smiles": "COc1ccc(Nc2nccc(N3CCC(NC(=O)c4cccc(NC(C)=O)c4)C3)n2)cc1", "note": "(stereo not drawn) [GSK1379732]", "%Inh": 0}, {"smiles": "CSc1ccc(NC2=C(c3ccccc3Cl)C(=O)NC2=O)cc1", "note": "[SB-342411]", "%Inh": 0}, {"smiles": "C[C@@H]1CCN(C(=O)CO)C[C@@H]1N(C)c1ncnc2[nH]ccc12", "%Inh": 0}, {"smiles": "CSc1nn2c(=O)cc(N3CCOCC3)nc2n1Cc1cccc(Cl)c1Cl", "note": "[GSK2347225]", "%Inh": 0}, {"smiles": "COc1ccc(-c2oc3ncnc(N)c3c2-c2ccc(OC)cc2)cc1", "note": "[SB-589132]", "%Inh": 0}, {"smiles": "COc1ccc(NC(=O)c2ccc(-c3cc(-c4nnc(C)o4)ccc3C)cc2)cc1", "note": "[GW595885]", "%Inh": 0}, {"smiles": "COC(=O)c1c(-c2ccccc2)c2cc(Cl)ccc2c(=O)n1Cc1ccc(S(C)(=O)=O)cc1", "%Inh": 20}, {"smiles": "CS(=O)(=O)CCNCc1nc(-c2ccc3ncnc(Nc4ccc(OCc5cccc(F)c5)c(Cl)c4)c3c2)cs1.Cl", "note": "[GW583340]", "%Inh": 0}, {"smiles": "Cc1ccc(O)cc1Nc1cc(C(F)(F)F)nc2ccc(-c3ccncc3)cc12", "note": "[GW630823]", "%Inh": 0}, {"smiles": "Nc1nc(-c2ccc3c(N)n[nH]c3c2)cc(N2CCC[C@@H](C(=O)Nc3ccccc3)C2)n1.O=C(O)C(F)(F)F.O=C(O)C(F)(F)F", "note": "[GSK2288359]", "%Inh": 2}, {"smiles": "CN1c2ccc(-c3ccc(C(=O)NCCO)cc3)cc2-c2[nH]ncc2S1(=O)=O", "%Inh": 11}, {"smiles": "Oc1ccc2ncnc(Nc3ccc(OCc4ccccc4)cc3)c2c1", "note": "[GI262866]", "%Inh": 20}, {"smiles": "Nc1nc(-c2ccccn2)c(-c2ccnc3ccccc23)s1", "note": "[GW548057]", "%Inh": 11}, {"smiles": "FC(F)(F)c1ccc(-c2cc(-c3c[nH]nc3-c3ccccn3)ccn2)cc1", "note": "[GW599550]", "%Inh": 0}, {"smiles": "Cn1cc(-c2ccc3c(c2)CCN3C(=O)Cc2cccc(C(F)(F)F)c2)c2c(N)ncnc21", "note": "[GSK2606414]", "%Inh": 0}, {"smiles": "NC(=O)c1sc(-n2cnc3ccccc32)cc1OCc1ccccc1F", "note": "[GSK1024306]", "%Inh": 0}]}]}
